The results in this text go back to PubChem BioAssay AID372 (MTDP, 2006).

Hit rate of the full screen: of about 100,000 compounds, about 770 (0.77%) were called active. What follows is part of a selection rich in actives, with near analogues and random picks from the rest. Values without a mark were called inactive. Rule as the data show it: active = inhibition above about 50%; inactive = the rest.

This test concerns the target Gag-Pol polyprotein (Human immunodeficiency virus type 1 group M subtype B (isolate HXB2)) (UniProt P04585). In words: RNase H inhibition, HIV 1 Gag Pol polyprotein, FRET biochemical assay, screening (AID 372). The settings on record: HIV-1 RT RNase H, FRET RNA/DNA substrate fluorescence; at 10 µM; hits give high values.
The inhibition is the share of the control response that was lost under treatment. For the compound `Cc1ccc(C(=O)Nc2ccc3nn(-c4ccc(Cl)cc4)nc3c2)cc1[N+](=O)[O-]`, the inhibition was 51% (active).

For `CCOc1ccc(C(=O)NC(=S)Nc2ccc(Cl)cc2)cc1Cl`, the inhibition was 7%.

Regarding `CC1=NN(c2ccc(S(N)(=O)=O)cc2)C(=O)/C1=C\c1ccc(-c2cc([N+](=O)[O-])ccc2Cl)o1`, the inhibition was 46%.

Regarding `CCCCCOc1ccc(/C=N\Nc2nc(-c3ccccc3)cc(-c3ccccc3)n2)cc1`, the inhibition is 8%.

Take `CC(C)(C)c1cc(C(=O)NCC(=O)OCC(=O)c2ccccc2)cc(C(C)(C)C)c1`: the inhibition was 18%.

For the compound `CCc1ccc(C2=NN(c3ccccc3)C(c3cn(-c4ccccc4)nc3-c3cccnc3)C2)cc1` (stereo not given), the inhibition is 20%.

Turning to `COc1ccc(N2C(=O)/C(=C/c3ccc(O)c(OC)c3)SC2=S)cc1`, the inhibition was 26%.

For the compound `O=C(Nc1nnc(-c2cccc([N+](=O)[O-])c2)s1)Nc1ccc(Cl)cc1Cl`, the inhibition was 43%.

Regarding `Cc1cccc(N2C(=O)NC(=O)/C(=C\c3ccc(Oc4ccc([N+](=O)[O-])cn4)cc3)C2=O)c1`, the inhibition is 13%.

As for `COc1ccc(NCC(O)Cn2c3ccc(Cl)cc3c3cc(Cl)ccc32)c(OC)c1` (stereo not given), the inhibition is 27%.

Take `Cc1cc(/C=C2/SC(=S)NC2=O)c(C)n1-c1ccccc1`: the inhibition was 19%.

As to `O=C(NC(=S)Nc1ccc2oc(-c3ccccc3)nc2c1)c1ccccc1Cl`, the inhibition was 7%.

Consider `Cc1ccc(OCC(=O)Nc2nc(-c3ccccc3)cs2)c(C)c1`, for which the inhibition is 5%.

Turning to `Cc1cc(Oc2cc(NC(=O)c3cc(-c4ccccc4)nc4ccccc34)cc([N+](=O)[O-])c2)ccc1Cl`, the inhibition is 0%.

For the compound `COc1ccc(OCC(=O)Nc2sc3c(c2C(N)=O)CCCC3)cc1`, the inhibition is 41%.

As for `O=C(COC(=O)c1ccccc1Cl)c1ccc(Cl)cc1Cl`, the inhibition is 43%.

Regarding `O=C(Nc1ncc(Cc2cccc([N+](=O)[O-])c2)s1)c1cccc([N+](=O)[O-])c1`, the inhibition was 11%.

Turning to `O=C1NC(=O)N(c2ccccc2)C(=O)/C1=C\c1cccc(OCc2ccc(F)cc2)c1`, the inhibition was 9%.

On to `CC1=NN(c2ccc(S(N)(=O)=O)cc2)C(=O)/C1=C\c1ccc(-c2cc([N+](=O)[O-])ccc2C)o1`, for which the inhibition was 42%.

In the case of `CC(=O)C1=C(C)NC(SCC(=O)c2ccc(C)cc2)=C(C#N)C1c1ccc(Br)cc1` (stereo not given), the inhibition was 18%.

Regarding `Cc1ccc(NCC(=O)N/N=C\c2ccccc2OCC(=O)O)cc1`, the inhibition was 7%.

For `O=C1S/C(=C/c2ccc(Br)cc2)C(=O)N1c1ccccc1`, the inhibition was 0%.

Consider `O=C(/C=C/c1ccco1)Nc1ccc(C(=O)Nc2cccc(-c3nc4ccccc4o3)c2)cc1`, for which the inhibition is 55% (active).

On to `COc1ccc(C(=O)NC(=S)Nc2nc(-c3cccc([N+](=O)[O-])c3)cs2)cc1Cl`, for which the inhibition is 54% (active).

`CN1C(=O)C(=C/C=C/c2ccco2)C(=O)N(C)C1=S`: the inhibition was 16%.

With `C(=NN1CCN(c2ccccn2)CC1)c1cccc(OCc2ccccc2)c1`, the inhibition was 0%.

For `Cc1cc(Br)c(-c2ccc(/C=C3/NC(=S)NC3=O)o2)cc1C`, the inhibition was 24%.

For the compound `COC(=O)C1=C(C)N(C)C(=O)NC1c1ccccc1I` (stereo not given), the inhibition was 5%.

As to `COc1cc(C=O)ccc1OCCCCOc1cccc(Oc2ccccc2)c1`, the inhibition is 44%.

As to `O=C(N/N=C/c1cccc(Br)c1)C(=O)N1CCCC1`, the inhibition was 15%.

For the compound `O=C1S/C(=C/c2ccccc2F)C(=O)N1CNc1ccc(I)cc1`, the inhibition is 57% (active).

For `Cc1cc(NC(=O)c2ccc(-c3ccc(Cl)cc3)o2)ccc1NC(=O)c1ccco1`, the inhibition was 11%.

With `CCOc1ccc(C(=O)Nc2ccc(NC(=O)c3ccccc3)cc2)cc1[N+](=O)[O-]`, the inhibition was 56% (active).

Consider `CCOC(=O)COc1ccc(/C=C2\C(=O)NC(=S)N(c3ccc(OCC)cc3)C2=O)cc1OC`, for which the inhibition is 9%.

Turning to `COc1ccc(Cl)cc1NC(=O)C(=O)NCc1ccc(C)cc1`, the inhibition was 30%.

Regarding `CC1=C(C(=O)OCCc2ccccc2)C(c2ccc(Cl)c([N+](=O)[O-])c2)C2=C(CCCC2=O)N1` (stereo not given), the inhibition was 2%.

In the case of `COc1cc(/C=C(\C#N)C(=O)Nc2ccc(F)cc2)c([N+](=O)[O-])cc1OC`, the inhibition was 3%.

For the compound `O=C(Nc1cccc(Cl)c1)Nc1nc2ccc(Br)cc2s1`, the inhibition was 35%.

`O=C1NC(=O)N(c2ccc3c(c2)OCO3)C(=O)/C1=C/c1ccc(-c2cccc(Cl)c2)o1`: the inhibition is 53% (active).

Consider `COc1ccc(NC(=O)C2CC(C)=C(C)CC2C(=O)O)cc1` (stereo not given), for which the inhibition was 2%.

In the case of `Cc1ccc(OCC2CNC(=O)O2)cc1` (stereo not given), the inhibition is 10%.

As for `COc1ccc(-c2cc(-c3ccc(OC)cc3)c(C#N)c(SCC(=O)c3ccc(C)cc3)n2)cc1`, the inhibition is 17%.

As for `O=C(O)CC1SC(=NC(=O)c2ccco2)N(c2ccccc2)C1=O` (stereo not given), the inhibition is 0%.

Take `O=C(COc1ccc([N+](=O)[O-])cc1)Nc1ccc2oc(-c3ccccc3F)nc2c1`: the inhibition was 49%.

Regarding `CCCCSc1nc(C)c(C(C)=O)cc1C#N`, the inhibition is 8%.

Consider `Cc1ccc([N+](=O)[O-])cc1NC(=O)c1cccc2c1C(=O)c1ccccc1-2`, for which the inhibition is 0%.

With `CCOc1ccc(C(=O)NCc2cccnc2)cc1Br`, the inhibition was 0%.

As to `Cc1ccc2nc(-c3ccc(NC(=S)NC(=O)c4ccccc4Cl)cc3)sc2c1`, the inhibition is 8%.

`COc1ccc(/C=N/OCC(=O)N2CCN(C(c3ccccc3)c3ccccc3)CC2)cc1OC`: the inhibition is 45%.

As for `CCOC(=O)c1ccc(NC(=O)c2cn(-c3ccccc3)nc2-c2ccccc2)cc1`, the inhibition is 9%.

With `C=CCOc1ccc(-c2nc3sc4c(c3c(=O)[nH]2)CCCC4)cc1OC`, the inhibition is 30%.

For the compound `O=C(NNc1ccc(F)cc1)C(O)(c1ccccc1)c1ccccc1`, the inhibition is 2%.

With `NC1=NC(=O)/C(=C/c2ccc(OS(=O)(=O)c3cccc([N+](=O)[O-])c3)cc2)S1`, the inhibition is 25%.

Take `CCOC(=O)C1=C(C)NC2=C(C(=O)CC(c3ccccc3)C2)C1c1cccc([N+](=O)[O-])c1` (stereo not given): the inhibition is 15%.

For the compound `O=C(CSc1nc2ccc(N3C(=O)c4ccccc4C3=O)cc2s1)c1ccccc1`, the inhibition was 8%.

Regarding `C#CCOc1ccc(C=C2C(=O)NC(=S)NC2=O)cc1Br`, the inhibition is 19%.

For `Clc1cccc(-c2nnc(-c3ccc4c(c3)OCO4)o2)c1`, the inhibition was 15%.

With `COc1cc(/C=c2/sc3nc4c(C)c(C)ccc4n3c2=O)cc(OC)c1OC(C)=O`, the inhibition was 8%.

`Cc1cc2nn(-c3ccc(Cl)cc3)nc2cc1NC(=O)c1cc(Cl)ccc1Cl`: the inhibition is 52% (active).

As for `O=C(NN1CCOCC1)c1ccc(Br)cc1`, the inhibition was 2%.

Regarding `C=CCN1C(=O)/C(=C/c2cc(C)n(-c3ccc(C(=O)O)cc3C)c2C)C(=O)NC1=S`, the inhibition is 6%.

Turning to `COC(=O)c1cc(NC(=S)NC(=O)c2ccccc2)cc(C(=O)OC)c1`, the inhibition is 21%.

As to `O=C(c1ccc(Cl)c(Cl)c1)c1ccc(N2CCOCC2)c([N+](=O)[O-])c1`, the inhibition was 54% (active).

Take `Cc1cc(C)c2oc(-c3ccc(C)c(NC(=O)COc4cccc(C)c4C)c3)nc2c1`: the inhibition was 0%.

`O=C(NC(=S)Nc1ccc(-c2nc3ncccc3o2)cc1)c1cccc(Cl)c1`: the inhibition was 59% (active).

Turning to `O=C(COc1ccc2ccccc2c1)N/N=C/c1ccccc1Br`, the inhibition was 13%.

As to `Cc1cccc(/C=N/NC(=O)c2ccc(O)c(O)c2)c1`, the inhibition was 56% (active).

Consider `COc1cccc(C(=O)Nc2ccc(-c3ccc(NC(=O)c4cccc(OC)c4)cc3)cc2)c1`, for which the inhibition was 2%.

Turning to `COc1ccc(/C=C2/SC(=O)N(CNc3ccc(Br)cc3C)C2=O)cc1`, the inhibition is 7%.

For the compound `O=C(Nc1ccc2oc(-c3ccccc3F)nc2c1)C(Cl)(Cl)Cl`, the inhibition is 8%.

With `COc1ccc(OCCOCCOc2c(OC)cccc2OC)cc1`, the inhibition was 11%.

For the compound `C=CCNc1nc(-c2ccc(Cl)cc2)nc2ccccc12`, the inhibition was 8%.

Consider `Clc1ccccc1OCCCn1ccnc1`, for which the inhibition is 0%.

Consider `Cn1c(=O)c2c(nc(Sc3nc4ccccc4n3Cc3ccccc3)n2C)n(C)c1=O`, for which the inhibition is 0%.

On to `COc1cc(/C=C2\C(=O)NC(=O)N(C(C)(C)C)C2=O)cc(OC)c1O`, for which the inhibition was 18%.

`COc1ccc(-c2nc3ccc(Cc4ccc5nc(-c6ccc(OC)cc6)c(-c6ccc(OC)cc6)nc5c4)cc3nc2-c2ccc(OC)cc2)cc1`: the inhibition is 55% (active).

Turning to `Cc1ccc(C)n1-c1ccc(OCC(=O)O)cc1`, the inhibition is 54% (active).

As for `COc1cc(C=C2C(=O)NC(=O)NC2=O)ccc1OCc1c(C)ccc2ccccc12`, the inhibition is 31%.

Regarding `CCc1c(C)c2ccc(OCc3ccccc3)c(C)c2oc1=O`, the inhibition was 16%.

Take `Cc1cc(C)c(N/C=C(\C#N)c2nc(-c3ccc(Cl)cc3Cl)cs2)c(C)c1`: the inhibition was 27%.

For `O=P(CCCO)(c1ccc(Cl)cc1)c1ccc(Cl)cc1`, the inhibition is 1%.

On to `COc1cccc(C(=O)NNC(=O)C2CCCO2)c1` (stereo not given), for which the inhibition is 4%.

On to `CCC1CCc2c(sc(N)c2C#N)C1` (stereo not given), for which the inhibition was 18%.

Take `CC1=C(C)/C(=N\S(=O)(=O)c2ccc(C)cc2)C=C(N2CCOCC2)C1=O`: the inhibition is 19%.

As to `c1ccc(CN2CCN(Cc3ccncc3)CC2)nc1`, the inhibition is 3%.

For `COc1ccc(CCN=C(Nc2ccccc2)SC2CC(=O)N(c3ccccc3)C2=O)cc1` (stereo not given), the inhibition is 6%.

For the compound `COC(=O)c1sccc1NS(=O)(=O)c1cc(Cl)ccc1Cl`, the inhibition is 35%.

For `Brc1ccc(-c2nc(-c3ccccc3)c(-c3ccc(Br)cc3)[nH]2)cc1`, the inhibition is 17%.

As to `O=C(Nc1ccc2oc(-c3ccc(F)cc3Cl)nc2c1)c1cc(Cl)ccc1Cl`, the inhibition is 18%.

As for `COc1cc(NC(=S)NC(=O)c2ccc(Cl)cc2)ccc1NC(=O)c1ccco1`, the inhibition was 42%.

On to `COc1ccc(-c2ccccc2)cc1NCc1ccc(C)s1`, for which the inhibition is 17%.

For the compound `NC(=O)c1ccccc1NC(=O)c1cccc([N+](=O)[O-])c1`, the inhibition was 7%.

For the compound `Oc1ccc(/C=N/N=C/c2ccc(O)c(O)c2)cc1O`, the inhibition is 69% (active).

For `COc1cc(/C=C2\SC(=S)N(NC(=O)c3ccc(Br)cc3)C2=O)ccc1O`, the inhibition is 23%.

For the compound `COc1ccc(/C=N/Nc2ccc([N+](=O)[O-])cc2)cc1Br`, the inhibition was 7%.
